Screening data deposited in PubChem BioAssay by several laboratories.
This is a sample that favours compounds with a hit; in the whole collection about 2.5% have one here.
PKA-R1A activ: PKA-R1A complex activation; PKA-R1A dissociation, Cy5-IP20 fluorescence polarization; scaled: DMSO 0%, 113 µM cGMP 100%; activation, % at 11.4 µM; 340,000 compounds, 0.083% hits; P00514+P68181;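 active = percent activation above the mean of all tested compounds plus 3 SD, cut at about 19% in these data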;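 also: higher means more PKAc released from R1A so a rise in polarization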
CHT allo act: human CHT allosteric activation | 310,000 compounds, 0.49% hits | Q9GZV3 | CHT-expressing cells, membrane potential dye, choline EC20; active compounds read high; LV-AA mutant CHT in HEK293 cells | AID 488977 | B-score at 10 µM;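 active = initial fluorescence not abnormally high and integrated response B-score, plate-corrected, over 3 SD above library mean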
TMEM16A inh: inhibitors of mouse TMEM16A calcium-activated chloride channel; HEK293 TMEM16A/YFP iodide influx fluorescence, ionomycin; normalized B-score (activity score, 25-100; higher = stronger inhibition) at 10 µM; 310,000 compounds, 1.2% hits;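 active = ratio plate-corrected score three or more library SD toward inhibition, starting fluorescence score within five deviations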;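 also: score derived from kinetic fluorescence span divided by baseline fluorescence per well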
PKA-R2B act: activators of human PKA-R2B complex; P22694+P31323; PKA-R2B holoenzyme dissociation, Cy5-IP20 fluorescence polarization; R2B truncated from residue 108, S112A mutant; 0% DMSO only, 100% 113 µM cGMP; activation, % at 11.4 µM; 340,000 compounds, 0.079% hits; AID 504700;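 active = activation above a cutoff set at the mean over all compounds plus 3 SD, cut at about 18% in these data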;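 also: higher means more holoenzyme dissociation and a rise in polarization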
CHT inh: inhibits the human high affinity choline transporter; Q9GZV3; CHT-expressing cells, membrane potential dye, choline response; active compounds read low; B-score at 10 µM; 310,000 compounds, 0.86% hits; AID 488975;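 active = B-score over 3 SD under the library average, and starting fluorescence ratio not unusually high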;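 also: choline stimulus applied at its EC90 after an EC20 pre-addition; B-score computed on integrated fluorescence ratio after choline addition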
TMEM16A act: activates or potentiates the mouse TMEM16A chloride channel | Q8BHY3 | HEK293 TMEM16A/YFP-H148Q/I152L, iodide quench fluorescence; active compounds read low | B-score at 10 µM | 340,000 compounds, 0.3% hits;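 active = fluorescence-ratio B-score plate-corrected deviation score at least 3 library SD below zero, with starting fluorescence score within 5 deviations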;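 also: channel opened by trigger with iodide after compound preincubation; score built on the fluorescence ratio of max minus min over baseline; more negative score means more quench and so TMEM16A activation or potentiation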
CHT activ conf: confirmation of human choline transporter (CHT) activators. shares compounds with CHT allo act. CHT-expressing cells, membrane potential dye fluorescence (FDSS); % of choline EC20–EC90 response window; HEK293 expressing CHT LV-AA mutant; choline added at its EC20. activation, % at 10 µM. 2,500 compounds, 91% hits. AID 504833;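 active = primary screen active, with duplicate mean activation above negative control mean plus 3 SD, cut at about 11% in these data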
HEK293 MP dye: counter-screen for CHT activators: effect in parental HEK293 cells; shares compounds with CHT allo act; membrane potential dye fluorescence (FDSS); measured after EC20 choline addition; ratio readout change at 10 µM, hits read low; 2,500 compounds, 62% hits; AID 623908;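 active = duplicate-averaged ratio beyond 3 SD from buffer wells, up or down, though filed actives are nearly all decreases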
Of the large screens only hits and unclear results are named; the others gave an inactive call (follow-up assays come after a bar, where shown).

Cc1cccc(NS(=O)(=O)c2ccc(C)c(NS(=O)(=O)c3cccs3)c2)c1	none (no result: CHT allo act, TMEM16A inh, CHT inh)
Cc1ccc(OCCC(=O)NNC(=O)c2ccccc2F)cc1	none (no result: CHT allo act, TMEM16A inh, CHT inh)
COc1ccc(NC(=O)CN(C)C(=O)c2ccc(NS(=O)(=O)c3ccc(F)cc3)cc2)cc1	none
CC(C(=O)N1CCOCCOCCOCCOCCOCC1)N1C(=O)c2ccccc2C1=O (configuration not stated)	none
CC1Cc2ccccc2N1C(=O)COC(=O)c1ccc(N(C)C)cc1 (configuration not stated)	none (no result: CHT allo act, TMEM16A inh, CHT inh)
COc1cc(OC)c(C(=O)Nc2ccncc2)cc1OC	none
C/C(=N\Nc1ccccn1)c1ccc(C#N)cc1	none | CHT activ conf 29.8 | HEK293 MP dye -55.9
CC[n+]1c(/C=C/N(C)c2ccccc2)oc2ccccc21	none | CHT activ conf 51.5 | HEK293 MP dye -30.1
CCc1ccc(OCC(=O)N/N=C/c2cc([N+](=O)[O-])ccc2N2CCOCC2)cc1	none | CHT activ conf 23.4 | HEK293 MP dye inactive
Cc1nnc(NCc2ccncc2)c2ccccc12	CHT allo act 7.07 | CHT activ conf 56.1 | HEK293 MP dye -46.4
CN(C)CCCN(C(=O)c1ccc(S(=O)(=O)N(C)Cc2ccccc2)cc1)c1nc2c(F)cccc2s1	none
Cc1cc(C)n(-c2nc3ccccc3nc2N2CCCCCC2)n1	none | CHT activ conf 17.2 | HEK293 MP dye inactive
NC(=O)COc1ccc(/C=N\NC(=O)CC(=O)NCCc2ccccc2)cc1	none
Cc1ccc(S(=O)(=O)N(C)CC(=O)N(C)Cc2cccs2)cc1	none (no result: CHT allo act, TMEM16A inh, CHT inh, TMEM16A act)
CCCC[C@H]1COCCS(=O)(=O)N1Cc1ccc(Br)cc1	none
Cc1ccc(C)c(C(=O)CSc2nc(C)cc(=O)[nH]2)c1	none
COc1ccc(-c2nc3cnccn3c2Nc2ccc(C)cc2)cc1	none | CHT activ conf 35.6 | HEK293 MP dye -28.3
COc1ccc(C(=O)N/N=C/c2ccccn2)cc1OC	CHT allo act 10.4 | CHT activ conf 54.2 | HEK293 MP dye -66
CN(C)c1ccc(N=Nc2nc3ccccc3n2C)cc1	none
O=C(Nc1cccc(C(F)(F)F)c1)c1ccccc1NC(=O)C1CCCCC1	none
N#CC1=C(N)Oc2cc(N)ccc2C1c1cccc(Br)c1 (configuration not stated)	none | CHT activ conf 33.6 | HEK293 MP dye inactive
Cc1cc(C)nc(/N=C(\N)Nc2ccc(S(=O)(=O)Nc3nccc(C)n3)cc2)n1	CHT allo act 7.2 | CHT activ conf 58 | HEK293 MP dye -56
CCOc1ccccc1NC(=O)CCCc1ccc(OC)c(C)c1	none
COCCCNC(=O)CCC(=O)Nc1ccc2nc(N3CCOCC3)cc(C)c2c1	CHT allo act 7.97 | CHT activ conf 37.0 | HEK293 MP dye -52
COc1ccccc1N1C(=O)N(CC(=O)C(C)(C)C)c2ccccc2S1(=O)=O	none
O=C(CCCNC(=O)c1ccc(Cl)cc1)Nc1ccccc1F	none
Cc1cccc2c(=O)cc(C)n(CC(N)=O)c12	CHT allo act 11 | CHT activ conf 68 | HEK293 MP dye -78
CNC(=O)Cn1c(C)cc(=O)c2cccc(OC)c21	CHT allo act 13 (no result: PKA-R1A activ, PKA-R2B act) | CHT activ conf 64 | HEK293 MP dye -89
O=C(NC1CCCC1)C(Cc1ccccc1)n1cccc1 (configuration not stated)	none
O=C(NCCOc1ccc(F)cc1)C1CCC(=O)N(CC2CCCCC2)C1 (configuration not stated)	none
CC(C)N1CCc2c(sc(N)c2C#N)C1	CHT allo act 6.36 | CHT activ conf 42.6 | HEK293 MP dye -35.5
Cc1ccc(N(CC(=O)NCCSc2ccccn2)S(C)(=O)=O)cc1	none
COc1ccc(C2=NN(C(=O)CN3CCCCC3)C(c3ccc(C)cc3)C2)cc1 (configuration not stated)	none
CCC1=Nc2ccc(Br)cc2C(c2ccccc2)N1CC(=O)OC (configuration not stated)	CHT allo act 11.2 | CHT activ conf 13.6 | HEK293 MP dye inactive
Cc1cc(C[n+]2cc(Cl)ccc2N)c2ncccc2c1	CHT allo act 16 | CHT activ conf 46 | HEK293 MP dye -39
CCCCN1CCC(=O)C(C(=O)OCC)=C1C(=O)OCC	none (no result: CHT allo act, TMEM16A inh, CHT inh, TMEM16A act)
O=C(O)c1cc(N2CCCCC2)ccn1	none (no result: CHT allo act, TMEM16A inh, CHT inh)
CC(C)Sc1nc(N)c2c3c(sc2n1)CN(C)CC3	none | CHT activ conf 30.9 | HEK293 MP dye -43.5
CC(NC(=O)COC(=O)Cc1ccsc1)c1ccccc1 (configuration not stated)	CHT allo act 6.4 | CHT activ conf inactive | HEK293 MP dye inactive
NC1=NC[C@H](Cc2ccccc2)N1CC1CCCCC1	none | CHT activ conf 32 | HEK293 MP dye inactive
CCN1CCN(c2nc3c(c(=O)[nH]c(=O)n3C)n2CCCSc2ncccn2)CC1	CHT allo act 7.5 | CHT activ conf 50 | HEK293 MP dye -55
Cc1ccc(C)c(N2CC(C(=O)Nc3nccs3)CC2=O)c1 (configuration not stated)	none
CCCC[n+]1ccn(-c2nc3c([N+](=O)[O-])cccc3n2C)c1	none | CHT activ conf 67 | HEK293 MP dye -55
CSc1nc(SCC(=O)NCC2CCCO2)c2c3c(sc2n1)CN(C)CC3 (configuration not stated)	CHT allo act 6.52 (no result: PKA-R1A activ, PKA-R2B act) | CHT activ conf 36.3 | HEK293 MP dye -50.4
O=C(NC1CC1)c1cccc(NC(=O)C2CCN(S(=O)(=O)c3ccccc3C(F)(F)F)CC2)c1	none (no result: CHT allo act, TMEM16A inh, CHT inh, TMEM16A act)
COc1cccc(N2CCN(C(=O)c3ccc(CS(=O)c4ccc(C)cc4)o3)CC2)c1 (configuration not stated)	CHT allo act 8.07 | CHT activ conf 21.4 | HEK293 MP dye inactive
CN(C)c1ccc(O)c2c1CC1CC3C(N(C)C)C(=O)C(C(N)=O)=C(O)[C@@]3(O)C(=O)C1=C2O (some centres not stated)	none
CCOc1ccc(-c2c(C(=O)N/N=C/c3cccc(Br)c3)nnn2-c2nonc2N)cc1	none
COc1cccc(COCC(O)CN2CCC(C(N)=O)CC2)c1 (configuration not stated)	none
CCCCCCCC[n+]1cccc2c3ccccc3ccc21	CHT allo act 6.77, TMEM16A inh 100 | CHT activ conf 19.3 | HEK293 MP dye -25.9
Cc1nc2ccccc2c2c1CC(C)S2 (configuration not stated)	none | CHT activ conf 42 | HEK293 MP dye -53
